Source: PubChem BioAssay
The source made the active and inactive calls. Unless noted, no rule for the calls is given here.

How the values were obtained:
[1] = tested on: Wnt5a (protein binding on small-molecule microarray); assay: Wnt5a binders on small-molecule microarray, primary screen, biophysical, 635/667 nm fluorescence (AID 1142); settings: 635 nm fluorescence, higher = more signal;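 also: fluorescence read at 667 nm with signal to noise per printed feature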
[2] = cell viability in Huh7 cells, primary screen, cytotoxicity control for HCV replication inhibitor project, CellTiter-Glo luminescence, basal, 48 h (AID 1143); settings: Huh7 HCV replicon, higher = more signal, called active from +8 up or from −8 down;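 also: Huh7 hepatoma cells carrying a hepatitis C replication reporter with no stimulus; test concentration not given here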
[3] = P. aeruginosa biofilm formation inhibitors, primary screen, PAO1 strain, BacTiter-Glo luminescence, LB-PBS (AID 1144); settings: 12 h, higher = more signal
[4] = CREB reporter modulators without forskolin, primary screen, cell-based, PC12, CRE-LacZ reporter, unstimulated (AID 1145); settings: no forskolin, luminescence, 4.5 h, higher = more signal, called active from +8 up or from −8 down
[5] = CREB reporter modulators under forskolin, primary screen, cell-based, PC12, CRE-LacZ reporter, forskolin-stimulated (AID 1146); settings: luminescence, 4.5 h, higher = more signal, called active from +8 up or from −8 down;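 also: PC12 cells with 6xCRE LacZ reporter stimulated by forskolin 10 µM; beta-galactosidase reporter signal reflecting CREB driven transcription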
[6] = target: Streptavidin (Streptomyces avidinii) (UniProt P22629); assay: streptavidin binders on small-molecule microarray, primary screen, artefact control for SMM compound annotation, biophysical, 635/667 nm fluorescence (AID 1147); settings: streptavidin binding, higher = more signal;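 also: signal reflects streptavidin binding to arrayed compounds as a control protein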
[7] = small-molecule binders of probe aInhba, primary screen, biochemical, small-molecule microarray, 635/667 nm fluorescence (AID 1148); settings: higher = more signal;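 also: score merges 667nm spot fluorescence with signal-to-noise for antibody binding to printed compounds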
[8] = target: Torsin-1A (Homo sapiens) (UniProt O14656); assay: torsin A binders from cell lysate, primary screen, small-molecule microarray, wild-type, 635/667 nm (AID 1149); settings: COS7 hTOR1A-WT lysate, 635 nm fluorescence, higher = more signal
[9] = target: Torsin-1A (Homo sapiens) (UniProt O14656); assay: small-molecule binders of mutant TOR1A in lysate, primary screen, cell lysate, small-molecule microarray, COS7 lysate, 635/667 nm fluorescence (AID 1150); settings: COS7 hTOR1A mutant lysate, 635 nm fluorescence, higher = more signal;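 also: score pools 667 nm emission and signal to noise measuring lysate protein binding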
[10] = tested on: Sonic hedgehog protein (Shh); assay: small-molecule binders of Shh protein, primary screen, biochemical, small-molecule microarray, 635/667 nm fluorescence (AID 1151); settings: small-molecule microarray binding, 635 nm fluorescence; higher = more signal;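 also: Shh protein binding to compounds spotted on small-molecule microarray slides; score combines spot fluorescence intensity with signal-to-noise across triplicate slides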
[11] = E. coli DRC41 culture turbidity changes, primary screen, E. coli filamentation inducer project, strain DRC41, OD650, 48 h (AID 1152);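 also: E. coli MC1000 strain DRC41 lacking acrAB efflux pump and sulA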; settings: E. coli DRC41 (acrAB sulA), higher = more signal, called active from +8 up or from −8 down
[12] = small-molecule binders of probe aLefty1, primary screen, biochemical, small-molecule microarray, 635/667 nm fluorescence (AID 1153); settings: higher = more signal;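 also: score merges spot fluorescence with signal-to-noise ratio from the scanned slide images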
[13] = PSAC antagonists in infected red cells, primary screen, cell-based, P. falciparum Indochina, OD700, 1 h (AID 1154); settings: P. falciparum Indochina infected RBC osmotic lysis, higher = more signal, called active from +8 up or from −8 down
[14] = PSAC antagonists in infected red cells, primary screen, cell-based, P. falciparum Indochina, OD700, 2 h (AID 1155);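 also: lysis reports solute entry through the parasite surface anion channel PSAC; channel blockers reduce lysis of infected cells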; settings: P. falciparum Indochina infected erythrocytes, osmotic lysis OD700; higher = more signal, called active from +8 up or from −8 down
[15] = osmotic lysis modulators in infected erythrocytes, primary screen, PSAC antagonist project, cell-based, P. falciparum Indochina, OD700, 3 h (AID 1156); settings: higher = more signal, called active from +8 up or from −8 down
[16] = PSAC antagonists in infected red cells, primary screen, cell-based, P. falciparum Indochina, OD700, 18 h (AID 1157); settings: P. falciparum Indochina infected erythrocytes, osmotic lysis OD700, 18 h; higher = more signal, called active from +8 up or from −8 down
[17] = modulators of S6 phosphorylation in cells, primary screen, cell-based, A549, cytoblot, luminescence, serum-stimulated (AID 1158); settings: A549 phospho-S6 cytoblot, 5 h, higher = more signal;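 also: serum-stimulated A549 lung adenocarcinoma cells; signal is phosphorylated S6 detected by cytoblot immunostaining with HRP secondary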
[18] = target: NADPH oxidase 2 (Homo sapiens) (UniProt P04839); assay: NOX2-dependent H2O2 signal modulators, primary screen, NOX inhibitor project, cell-based, HEK293-NOX2, PMA-stimulated, Amplex Red fluorescence (AID 1159); settings: 45 min, higher = more signal, called active from +8 up or from −8 down; also: test concentration not given here
[19] = target: NADPH oxidase 4 (Homo sapiens) (UniProt Q9NPH5); assay: NOX4-dependent H2O2 signal modulators, primary screen, NOX inhibitor project, cell-based, HEK293-NOX4, tetracycline-induced, Amplex Red fluorescence (AID 1160); settings: 45 min, higher = more signal, called active from +8 up or from −8 down
[20] = target: NADPH oxidase 5 (Homo sapiens) (UniProt Q96PH1); assay: NOX5-dependent H2O2 signal modulators, primary screen, NOX inhibitor project, cell-based, HEK293-NOX5, Amplex Red fluorescence (AID 1161); settings: HEK293-NOX5, ionomycin, 45 min, higher = more signal
Chain of NADPH oxidase 5 (Homo sapiens) (Q96PH1 whole entry, looked up): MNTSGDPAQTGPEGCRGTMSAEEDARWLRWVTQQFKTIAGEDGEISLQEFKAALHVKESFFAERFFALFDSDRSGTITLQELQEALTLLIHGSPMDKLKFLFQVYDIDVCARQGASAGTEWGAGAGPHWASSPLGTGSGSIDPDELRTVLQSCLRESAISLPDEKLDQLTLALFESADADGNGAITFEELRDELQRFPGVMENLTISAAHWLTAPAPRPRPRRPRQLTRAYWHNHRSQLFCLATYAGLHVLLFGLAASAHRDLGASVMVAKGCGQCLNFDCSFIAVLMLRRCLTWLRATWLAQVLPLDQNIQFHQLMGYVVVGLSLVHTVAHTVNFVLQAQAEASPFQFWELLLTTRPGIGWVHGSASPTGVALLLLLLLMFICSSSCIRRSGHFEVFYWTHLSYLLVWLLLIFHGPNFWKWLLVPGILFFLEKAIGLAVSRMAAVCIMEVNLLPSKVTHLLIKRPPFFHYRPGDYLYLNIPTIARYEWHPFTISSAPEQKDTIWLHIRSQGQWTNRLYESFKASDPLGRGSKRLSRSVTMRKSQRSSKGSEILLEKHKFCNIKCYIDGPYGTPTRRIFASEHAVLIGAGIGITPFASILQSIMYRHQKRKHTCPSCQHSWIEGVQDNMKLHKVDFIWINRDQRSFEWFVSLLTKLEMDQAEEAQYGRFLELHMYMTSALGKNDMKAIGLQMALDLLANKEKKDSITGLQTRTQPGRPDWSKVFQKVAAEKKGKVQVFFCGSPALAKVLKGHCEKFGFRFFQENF

Chain of Torsin-1A (Homo sapiens) (O14656 whole entry, looked up): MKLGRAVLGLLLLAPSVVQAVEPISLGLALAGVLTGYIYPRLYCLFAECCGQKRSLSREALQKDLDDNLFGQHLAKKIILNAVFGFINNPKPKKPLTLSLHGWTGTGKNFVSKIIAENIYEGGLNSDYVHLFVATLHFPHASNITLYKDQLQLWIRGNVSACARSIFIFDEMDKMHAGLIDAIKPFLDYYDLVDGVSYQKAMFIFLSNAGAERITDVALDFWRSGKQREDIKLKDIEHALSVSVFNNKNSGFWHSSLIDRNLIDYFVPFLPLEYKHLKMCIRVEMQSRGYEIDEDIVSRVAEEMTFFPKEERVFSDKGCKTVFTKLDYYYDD
Chain of NADPH oxidase 2 (Homo sapiens) (P04839 whole entry, looked up): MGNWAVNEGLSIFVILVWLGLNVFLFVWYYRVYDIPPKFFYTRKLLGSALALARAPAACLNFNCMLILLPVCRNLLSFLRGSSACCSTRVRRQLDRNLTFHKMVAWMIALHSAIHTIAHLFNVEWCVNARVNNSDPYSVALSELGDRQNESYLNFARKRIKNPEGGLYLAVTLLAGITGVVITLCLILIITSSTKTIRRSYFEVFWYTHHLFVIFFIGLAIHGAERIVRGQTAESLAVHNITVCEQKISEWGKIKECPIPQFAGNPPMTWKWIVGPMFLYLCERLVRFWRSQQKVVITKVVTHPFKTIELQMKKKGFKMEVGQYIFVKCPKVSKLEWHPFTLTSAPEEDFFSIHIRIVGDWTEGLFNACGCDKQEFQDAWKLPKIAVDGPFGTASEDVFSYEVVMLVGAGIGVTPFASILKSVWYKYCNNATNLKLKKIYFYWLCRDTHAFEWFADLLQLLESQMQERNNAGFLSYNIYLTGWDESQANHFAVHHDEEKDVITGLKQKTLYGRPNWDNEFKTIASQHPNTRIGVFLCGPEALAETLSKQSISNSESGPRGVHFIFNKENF
Chain of NADPH oxidase 4 (Homo sapiens) (Q9NPH5 whole entry, looked up): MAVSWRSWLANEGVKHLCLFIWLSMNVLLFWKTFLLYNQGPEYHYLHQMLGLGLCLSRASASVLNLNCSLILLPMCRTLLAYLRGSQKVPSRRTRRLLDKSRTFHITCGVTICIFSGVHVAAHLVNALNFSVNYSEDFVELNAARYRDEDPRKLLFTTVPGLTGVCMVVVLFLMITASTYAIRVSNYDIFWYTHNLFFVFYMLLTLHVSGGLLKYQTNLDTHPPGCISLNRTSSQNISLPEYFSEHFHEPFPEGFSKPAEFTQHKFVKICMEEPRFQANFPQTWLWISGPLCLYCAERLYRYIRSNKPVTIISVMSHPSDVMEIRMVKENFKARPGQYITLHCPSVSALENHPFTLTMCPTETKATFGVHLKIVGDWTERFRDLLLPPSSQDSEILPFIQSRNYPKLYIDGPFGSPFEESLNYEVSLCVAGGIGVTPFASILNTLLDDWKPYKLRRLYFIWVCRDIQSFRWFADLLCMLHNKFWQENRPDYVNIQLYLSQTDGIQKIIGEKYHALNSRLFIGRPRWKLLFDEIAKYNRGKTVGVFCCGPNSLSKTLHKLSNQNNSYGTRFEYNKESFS
Chain of Streptavidin (Streptomyces avidinii) (P22629 whole entry, looked up): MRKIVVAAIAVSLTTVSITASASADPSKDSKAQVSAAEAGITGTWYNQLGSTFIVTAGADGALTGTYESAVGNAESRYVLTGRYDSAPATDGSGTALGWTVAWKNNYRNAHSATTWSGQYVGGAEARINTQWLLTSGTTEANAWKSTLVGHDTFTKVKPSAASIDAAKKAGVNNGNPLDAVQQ

CC(C)CCC[C@@H](C)[C@H]1CC[C@@]2(C)C3=C(CC[C@]12C)[C@@]1(C)CC[C@H](OC(=O)C(C)(C)C)C(C)(C)C1CC3 (stereo not given in full)
composite z-score [1]: 0.228 | z-score [2]: -2.46 (inactive) | z-score [3]: -0.738 (inactive) | z-score [4]: 0.12 (inactive) | z-score [5]: -1.2 (inactive) | composite z-score [6]: 0.122 | composite z-score [7]: -0.186 | composite z-score [8]: 0.89 | composite z-score [9]: 0.31 | composite z-score [10]: 0.836 | z-score [11]: 0.836 (inactive) | composite z-score [12]: -0.374 | z-score [13]: -0.0452 (inactive) | z-score [14]: -0.698 (inactive) | z-score [15]: -0.647 (inactive) | z-score [16]: -1.07 (inactive) | z-score [17]: 2.9 | z-score [18]: 0.249 (inactive) | z-score [19]: 0.4 (inactive) | z-score [20]: 1.29

Cc1ccccc1C(O)C1C=CC2C(=O)N(Cc3ccccc3)C(=O)C2N1n1cnnc1 (stereo not given)
composite z-score [1]: 0.166 | z-score [2]: -0.293 (inactive) | z-score [3]: -1.45 (inactive) | z-score [4]: -0.667 (inactive) | z-score [5]: 0.688 (inactive) | composite z-score [6]: 0.0691 | composite z-score [7]: -0.0986 | composite z-score [8]: 0.374 | composite z-score [9]: 0.755 | composite z-score [10]: 0.59 | z-score [11]: -0.534 (inactive) | composite z-score [12]: 0.0722 | z-score [13]: 1.4 (inactive) | z-score [14]: 1.2 (inactive) | z-score [15]: 0.341 (inactive) | z-score [16]: 0.927 (inactive) | z-score [17]: -0.29 | z-score [18]: -0.4 (inactive) | z-score [19]: 0.1 (inactive) | z-score [20]: 0.067

OCCCC1=CC(c2cccs2)N(Cc2cccc(OC(F)(F)F)c2)CC1 (stereo not given)
composite z-score [1]: -0.335 | z-score [2]: -1.06 (inactive) | z-score [3]: 0.839 (inactive) | z-score [4]: 0.593 (inactive) | z-score [5]: -0.368 (inactive) | composite z-score [6]: -0.889 | composite z-score [7]: -0.179 | composite z-score [8]: 0.331 | composite z-score [9]: -0.632 | composite z-score [10]: 0.243 | z-score [11]: -1.07 (inactive) | composite z-score [12]: -0.0109 | z-score [13]: 7.72 (inactive) | z-score [14]: 1.33 (inactive) | z-score [15]: -0.499 (inactive) | z-score [16]: 1.07 (inactive) | z-score [17]: -0.105 | z-score [18]: -0.257 (inactive) | z-score [19]: -1.27 (inactive) | z-score [20]: -1.11

C=C(C(=O)CC[C@H](OC(=O)c1cccnc1)c1ccc(OCCO)cc1)C(C)C
composite z-score [1]: 0.287 | z-score [2]: -2.33 (inactive) | z-score [3]: 0.143 (inactive) | z-score [4]: 17.9 (active) | z-score [5]: 2.79 (inactive) | composite z-score [6]: 0.548 | composite z-score [7]: -0.0857 | composite z-score [8]: 1.12 | composite z-score [9]: 0.541 | composite z-score [10]: 1.47 | z-score [11]: -0.903 (inactive) | composite z-score [12]: 0.282 | z-score [13]: 23.1 (active) | z-score [14]: 5.33 (inactive) | z-score [15]: 1.01 (inactive) | z-score [16]: 1.24 (inactive) | z-score [17]: 0.136 | z-score [18]: -0.427 (inactive) | z-score [19]: 0.525 (inactive) | z-score [20]: -1.85

OCc1ccc(-c2cc[n+](Cc3cccc(OC(F)(F)F)c3)cc2)cc1
composite z-score [1]: 0.252 | z-score [2]: -1.64 (inactive) | z-score [3]: -0.473 (inactive) | z-score [4]: -0.374 (inactive) | z-score [5]: -0.119 (inactive) | composite z-score [6]: 1.24 | composite z-score [7]: -0.0221 | composite z-score [8]: 1.18 | composite z-score [9]: 1.12 | composite z-score [10]: 1.98 | z-score [11]: 0.0027 (inactive) | composite z-score [12]: 0.423 | z-score [13]: 0.51 (inactive) | z-score [14]: 0.409 (inactive) | z-score [15]: -0.445 (inactive) | z-score [16]: -0.0616 (inactive) | z-score [17]: -0.104 | z-score [18]: -0.316 (inactive) | z-score [19]: -0.0783 (inactive) | z-score [20]: -3.79

COC(=O)[C@@]1(Cc2ccccc2)[C@H]2c3cc(C(=O)N4CCCC4)n(Cc4ccccc4)c3C[C@H]2CN1C(=O)c1ccccc1
composite z-score [1]: 0.651 | z-score [2]: -3.2 (inactive) | z-score [3]: -0.402 (inactive) | z-score [4]: 1.74 (inactive) | z-score [5]: -0.0064 (inactive) | composite z-score [6]: 0.589 | composite z-score [7]: 0.53 | composite z-score [8]: -0.112 | composite z-score [9]: -0.0741 | composite z-score [10]: -0.606 | z-score [11]: -1.83 (inactive) | composite z-score [12]: 0.128 | z-score [13]: 3.6 (inactive) | z-score [14]: 0.945 (inactive) | z-score [15]: 0.365 (inactive) | z-score [16]: 1.03 (inactive) | z-score [17]: -0.276 | z-score [18]: -0.218 (inactive) | z-score [19]: -0.0718 (inactive) | z-score [20]: -1.23

CCOC(=O)C[C@H]1[C@H](OC(=O)c2cc3ccccc3oc2=O)[C@@H](NC(=O)c2ccc3ccccc3n2)c2cc(OCCCO)ccc2N1C(=O)c1ccc2ccccc2n1
composite z-score [1]: 0.27 | z-score [2]: -0.529 (inactive) | z-score [3]: 0.954 (inactive) | z-score [4]: 11.8 (active) | z-score [5]: -1.72 (inactive) | composite z-score [6]: 0.617 | composite z-score [7]: 0.539 | composite z-score [8]: 0.916 | composite z-score [9]: 0.378 | composite z-score [10]: 1.46 | z-score [11]: 1.03 (inactive) | composite z-score [12]: 0.174 | z-score [13]: 10.8 (active) | z-score [14]: 1.56 (inactive) | z-score [15]: 1.25 (inactive) | z-score [16]: 0.647 (inactive) | z-score [17]: -0.112 | z-score [18]: 0.786 (inactive) | z-score [19]: 0.715 (inactive) | z-score [20]: 2.28

C=C(CCCC)/C(=C/C[C@H](OC(=O)c1ccncc1)c1ccc(CO)o1)c1cc(C(=O)OC)ccc1OC
composite z-score [1]: 0.0136 | z-score [2]: -0.441 (inactive) | z-score [3]: -0.525 (inactive) | z-score [4]: 0.201 (inactive) | z-score [5]: 2.68 (inactive) | composite z-score [6]: 0.551 | composite z-score [7]: 0.221 | composite z-score [8]: 0.428 | composite z-score [9]: 0.646 | composite z-score [10]: 1.63 | z-score [11]: -0.432 (inactive) | composite z-score [12]: 0.178 | z-score [13]: 4.31 (inactive) | z-score [14]: 0.756 (inactive) | z-score [15]: 2.04 (inactive) | z-score [16]: 0.332 (inactive) | z-score [17]: -0.247 | z-score [18]: -0.582 (inactive) | z-score [19]: -0.903 (inactive) | z-score [20]: -1.57
